Screening results deposited in PubChem BioAssay by National Center for Advancing Translational Sciences (NCATS).
Compounds with a hit are over-represented: about 7.3% of the library has one in this group of screens.
Vaccinia mCherry: vaccinia inhibition (mCherry reporter); Vaccinia virus mCherry reporter infection, fluorescence; Potency, µM (doses to about 36.5 µM), for the others: at the highest dose activity change, negative = inhibition, actives largely listed as inhibitors; hit rate 0.63% among 310,000; calls by dose curve; tested in A549 cells; also: potency is read from the fitted curve at half-maximal effect; nearly all actives have a fitted effect of over 35% in size
VACV Venus inh: vaccinia inhibition (Venus reporter) | Vaccinia virus Venus reporter expression, fluorescence | Potency, µM (series often up to 36.5 µM), without a hit: top-dose activity change, negative = inhibition, actives largely listed as inhibitors | hit rate 0.46% among 330,000; calls by dose curve; tested in A549 cells; also: potency is read from the fitted curve at half-maximal effect; nearly all actives have a fitted effect of over 30% in size
FMDV inh: blocks foot and mouth disease virus | FMDV antiviral cell-based qHTS | Potency, µM (doses to about 57.9 µM), for the others: at the top dose activity change, negative = inhibition, hits mostly inhibitors | hit rate 1.2% among 410,000 | AID 1159524; calls by dose curve; tested in HEK293T cells; also: read-out not given here; potency is read from the fitted curve at half-maximal effect; nearly all actives have a fitted effect of over 45% in size
HCMV antiviral: inhibitors of human cytomegalovirus; HFF cells, HCMV-luciferase reporter, 72 h; active compounds read low; hit rate 4.5% among 410,000; activity change, negative = inhibition, % at 57.5 µM; AID 1259415; in the data active = activity change below about -60%; inconclusive = no clear call, values can overlap the other calls; inactive = above about -39%
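HFF cells seeded 16 h at 37C, treated with compounds, infected with luciferase-reporter HCMV at MOI 1 PFU/cell; luciferase read at 72 h post infection, normalized to buffer-only and Salinomycin controls.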
HCV inh: HCV inhibition; Huh7.5.1 HCVcc-Cre infection, luciferase reporter, 44 h; Potency, µM (titrated, usually from 41.8 µM), without a hit: at the highest dose activity change, negative = inhibition, actives largely listed as inhibitors; hit rate 3.4% among 340,000; AID 651820; active = well fitted inhibition curve with a large enough effect; inconclusive = small, poorly fitted or top-dose-only effect, or another doubt; inactive = no such curve, though single readings can be large or run the other way; also: potency is read from the fitted curve at half-maximal effect
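Infectious HCV cell culture screen: compound-treated cells (1,000/well, pre-plated 4 h) are infected with HCVcc-Cre at roughly 0.5 moi and grown 44 h. Infection is quantified by luciferase signal after 15 min substrate incubation at room temperature.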
* hit, by the source's call; i = inactive; ? = inconclusive; nt = no result given; ! = not confirmed by another sample; [ ] = another dose, or the depositor's remark. % is scaled to controls: 0 for no effect and ±100 for the full control effect.

SMILES	Vaccinia mCherry	VACV Venus inh	FMDV inh	HCMV antiviral	HCV inh
CCn1c(NCc2ccccn2)nc2c1c(=O)n(C)c(=O)n2C	nt	nt	8.1%	-33.3	20.8%
COCCn1c(C)cc(C(=O)COC(=O)c2ccc[nH]c2=O)c1C	-12.3%	1.3%	?	-64.6*	20.0%
COc1ccc(C(=O)Oc2ccc(F)cc2C(=O)/C=C/c2ccc(OC)c(OC)c2)cc1	i	-14.2%	39.8µM*	?	-11.6%
Cc1cc2nc(-c3ccc(F)cc3)c(Cc3cccc(Cl)c3)n2c(C)c1Br	6.3%	-3.9%	-5.4%	31.5	nt
O=C(CCS(=O)(=O)Cc1ccccc1)Nc1nc2c(s1)CCCC2	-28.3%	?	nt	-60.7*	?
CC(=O)c1cccc(NC(=O)CN2C(=O)c3ccccc3Sc3ncccc32)c1	-5.2%	4.3%	39.8µM*	20.7	nt
Cc1nn(-c2ccccc2)c(Cl)c1C(=O)NC1CCCCC1	-15.7%	-21.7%	10.0%	9.3	-0.1%
COc1ccc(OCC(=O)Nc2nc3c(s2)CCCC3)cc1	nt	nt	9.7%	?	?
O=C(C#Cc1ccccc1)Nc1ccc(F)cc1	?	?	11.3%	-102.2*	?
Cc1ccc(N2CCN(S(=O)(=O)N3CCCCC3)CC2)cc1C	-6.5%	1.8%	-10.5%	-69.3*	2.1%
COc1cc(OC)cc(C(=O)N[C@H](C(=O)OCC(=O)Nc2ccc(C)cc2C)C(C)C)c1	-20.4%	-8.0%	-8.3%	-90.3*	-7.0%
CC(C)C[C@@H](CN1CCC[C@@H]1CN1C(=S)NC[C@@H]1Cc1ccc(O)cc1)N1C[C@H](Cc2ccc(O)cc2)N(CC2CCCCCC2)C1=S	?	?	?	-100.5*	nt
O=C(O)[C@H]1[C@H](CO)[C@H]2Cn3c(cccc3=O)[C@@H]1N2S(=O)(=O)c1ccccc1F	nt	nt	nt	31.8	nt
CCOc1ccc(CCNC(=O)COC(=O)/C=C/c2cccc(OC)c2)cc1OCC	-5.7%	-6.0%	0.0%	-7.5	-29.4%
COc1ccc(OC)c(NC(=O)c2ccc3c(=O)n(CCc4ccccc4)c(=S)[nH]c3c2)c1	-9.9%	-9.1%	0.794µM*	?	?
[N-]=[N+]=Nc1nc2c(N)ncnc2n1C1OC(CO)C(O)C1O (configuration not stated)	8.91µM*	12.6µM*	-28.8%	nt	nt
CCCCCCCC[n+]1c(C)n(-c2ccccc2)c2ccc(NC(C)=O)cc21	-6.5%	-6.6%	?	-77.0*	14.1µM*
Nc1ccc(C(=O)Nc2ccccc2C(=O)O)cc1	nt	nt	43.1%	21.2	23.8%
O=C(NCc1ccco1)/C(=C/c1cccc(C(F)(F)F)c1)c1nc2ccccc2[nH]1	-22.8%	-11.0%	0.0%	-100.3*	15.8µM*
COc1ccc2[nH]c(CN3CCC(CO)(CCOc4ccccc4)CC3)c(C)c2c1	-28.6%	-10.9%	-24.9%	?	10µM*
CCOc1ccc(C(=O)c2oc3ccccc3c2NC(=O)Cc2coc3ccc(CC)cc23)cc1	-12.0%	-4.9%	-13.7%	-12.1	nt
CC(C)n1cc(-c2nc(C(=O)NN)cs2)c(=O)n(Cc2ccccc2)c1=O	-23.1%	-14.0%	-15.1%	-68.0*	?
COCCn1c(C)cc(/C=C2/NC(=O)N(Cc3ccc(C)cc3)C2=O)c1C	-5.2%	-12.9%	49.1%	-23.8	?
CCCOc1ccc(C(=O)NNC(=S)NC(=O)c2cc(-c3ccc(Cl)cc3)nc3ccccc23)cc1	-19.7%	-12.1%	6.4%	-30.8	15.8µM*
CCNC(=O)C1(C)CCN(Cc2cccc3ccccc23)C1 (configuration not stated)	nt	nt	nt	-6.3	nt
SMILES	Vaccinia mCherry	VACV Venus inh	FMDV inh	HCMV antiviral	HCV inh
COc1cccc(NC(=O)c2ccc3c(O)c(S(=O)(=O)c4ccccc4)c(=O)[nH]c3c2)c1	-12.7%	-4.5%	-16.3%	-63.3*	12.3%
COc1ccc2c(c1)[C@@H](NC(=O)OCc1ccccc1)[C@H](C)[C@@H](c1ccccc1)N2Cc1cccc(F)c1	nt	nt	nt	-9.8	nt
CN(Cc1ccccc1)C(=O)COC(=O)c1cc(NS(=O)(=O)c2cccs2)ccc1O	nt	nt	?	-22.4	10µM*
CCCCCCCCCCCCCCCCCCN(CCCCCCCCCCCCCCCCCC)c1ccc(/C=C/c2ccc(C=O)cc2)cc1	i	-15.2%	nt	nt	nt
COc1ccccc1S(=O)(=O)Cc1ccc(C(=O)NCc2ccc(Cl)cc2)o1	-12.7%	-0.2%	0.0%	-9.4	nt
CC[C@@H](C)[C@H](CN[C@H](CNC)C(C)C)NC[C@@H](C)c1ccc(CC(C)C)cc1	?	?	?	-78.1*	?
CCn1c(=O)c(C(=O)CN2c3ccccc3CC2C)c(N)n(Cc2ccccc2)c1=O (configuration not stated)	-0.8%	-18.5%	-27.8%	-30.1	?
Cc1[nH]nc2c1C(c1ccc(F)cc1)N(Cc1ccccc1)C2=O (configuration not stated)	nt	nt	nt	-39.1	nt
OC(CN1C=CCc2ccccc21)c1ccc(Cl)cc1Cl (configuration not stated)	15.9%	-15.3%	nt	nt	nt
COc1ccc(-c2cn(-c3ccc(C)cc3)c(S(=O)(=O)CC(=O)Nc3ccccc3)n2)cc1	-24.4%	-22.7%	72.6%	11.6	nt
CCOc1ccc(CCNC(=O)c2ccccc2OCc2c(C)noc2C)cc1OCC	-21.2%	-16.0%	-19.9%	0.6	7.08µM*
O=C(CSc1nccn1Cc1ccc(F)cc1)Nc1ccc2c(c1)OCCO2	-2.6%	-22.0%	52.9%	48.1	nt
OC(CSc1ccccc1)CN1CCN(c2ccccc2)CC1 (configuration not stated)	-19.8%	-11.8%	-10.2%	-102.2*	21.2%
O=C(N/N=C/c1ccc[nH]1)c1cccc(Br)c1	?	-22.4%	21.2%	?	4.47µM*
CCC(=O)N(CC)C1=C(O)c2ccccc2C(=O)C1=O	-18.2%	-5.1%	-24.2%	-105.3*	?
COc1ccc(NC(=O)c2ccc(-c3ccccc3)cc2)cc1NS(=O)(=O)c1ccc(F)cc1	-29.9%	?	?	-94.9*	3.98µM*
NC1CCc2ccc([N+](=O)[O-])cc21 (configuration not stated)	5.8%	-14.4%	nt	nt	nt
Cc1ccccc1NS(=O)(=O)c1ccc2[nH]cc(C(=O)N3CCCC3)c(=O)c2c1	1.2%	2.9%	-4.0%	-20.1	nt
CCN(CC)S(=O)(=O)c1ccc(OC)c(NC(=O)CCS(=O)(=O)Cc2ccccc2)c1	-19.0%	-13.0%	-12.1%	-69.0*	-2.1%
CC(=O)c1ccc(S(=O)(=O)N2CCN(c3ccnc4cc(Cl)ccc34)CC2)cc1	-29.7%	-23.9%	?	-69.9*	nt
Clc1cccc(-n2ncc3c(N4CCCCCC4)ncnc32)c1	2.5%	5.7%	-17.2%	?	nt
O=C(CN1C(=O)C(c2ccc(F)cc2)=NC12CCCCCC2)Nc1ccc(F)c(Cl)c1	i	-16.1%	?	-89.8*	nt
COc1ccc(/C=C(\C#N)c2nc(-c3cc(Cl)ccc3OC)cs2)cc1	-6.7%	-8.8%	-25.4%	2.7	nt
